Mtb FBA inh = inhibitors of M. tuberculosis fructose-bisphosphate aldolase; purified M. tuberculosis FBA, fluorescence read-out; inhibition, % at 1 µM; actives 2.3% (n = 360,000); AID 588726; in the data active = inhibition above about 27%;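 note: 0% = vehicle and 100% = reference inhibitor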
Target sequence (P9WQA3 whole entry, looked up): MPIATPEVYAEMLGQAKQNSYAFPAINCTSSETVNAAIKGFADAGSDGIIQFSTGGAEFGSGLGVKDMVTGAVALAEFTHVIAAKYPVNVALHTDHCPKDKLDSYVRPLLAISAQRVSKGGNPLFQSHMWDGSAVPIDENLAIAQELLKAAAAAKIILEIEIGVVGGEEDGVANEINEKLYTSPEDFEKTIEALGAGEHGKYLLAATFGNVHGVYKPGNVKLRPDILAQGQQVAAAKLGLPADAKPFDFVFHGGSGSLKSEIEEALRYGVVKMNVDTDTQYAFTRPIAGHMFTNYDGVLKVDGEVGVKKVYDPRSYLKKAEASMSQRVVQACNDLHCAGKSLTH
GDH-TPI counter-1 = GDH-TPI coupled enzyme inhibition counter-screen. GDH-TPI coupled enzyme counterscreen, NADH absorbance. inhibition, % at 4.8 µM. actives 1.2% (n = 360,000); in the data active = inhibition above about 30%;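 note: 0% = DMSO wells and 100% = wells lacking the enzyme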
TcdB inh = blocks C. difficile toxin B glycohydrolase activity; P18177; TcdB glycohydrolase enzymatic assay, plate reader; inhibition, % at 9.99 µM; actives 0.24% (n = 350,000); AID 652162
PrPC TRFRET = reduces human prion protein on the cell surface; inhibition, % at 13.8 µM; cell surface PrPC, TR-FRET read-out; actives 0.43% (n = 370,000); in the data active = inhibition above about 24%; note: 0% = median of the test wells and 100% = reference compound wells
Yp Topo-I inh = inhibitors of Yersinia pestis topoisomerase I. activity, % at 10 µM. Y. pestis Topo-I cleavage product accumulation, plate reader. actives 0.064% (n = 360,000). AID 504884; in the data active = activity above about 50%, passing the limit was not always enough
Mtb FBA confirm = Mtb FBA inhibition, confirmed; inhibition, % at 1 µM; actives 78% (n = 5,600); shares compounds with Mtb FBA inh; purified M. tuberculosis FBA, fluorescence read-out; in the data active = inhibition above about 27%;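 note: 0% = vehicle wells and 100% = reference inhibitor wells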
GDH-TPI counter-2 = inhibits GDH-TPI coupling enzymes, flagging Mtb FBA hits. shares compounds with Mtb FBA inh. GDH-TPI coupled enzyme counterscreen, fluorescence. inhibition, % at 1 µM. actives 81% (n = 5,600). AID 652141
Starred values were filed as active, the others as inactive; . = not tested or not shown; + = active, no number. This is a sample that favours compounds with a hit; in the whole collection about 3.2% have one here. Cut-off read from the data, not from the text of the source, unless noted: active = inhibition above about 10%; inactive = the rest.

SMILES | Mtb FBA inh | GDH-TPI counter-1 | TcdB inh | PrPC TRFRET | Yp Topo-I inh | Mtb FBA confirm | GDH-TPI counter-2
CN1CCN(Cc2c(O)ccc3c(=O)c(Oc4ccccc4Cl)c(C(F)(F)F)oc23)CC1 | -2 | 13 | 1 | -2 | -13 | . | .
COc1ccc2cc(C(=O)C3CCCN(Cc4cnc(C)s4)C3)ccc2c1 (configuration not stated) | 41* | 9 | 2 | 14 | 11 | + | +
COc1cccc(CNC(=O)CCNC(=O)c2ccccc2OC)c1 | 0 | 3 | 1 | 2 | -2 | . | .
COc1ccc2ccc(=O)oc2c1CC(O)C(C)(C)O (configuration not stated) | 66* | 14 | 0 | 5 | -8 | 4 | -5
CCNC(=S)Nc1ccc2c(c1)c(=O)n(C)n2CC=C(C)C | 63* | 3 | 0 | -7 | 6 | 185* | 152*
CCn1c(=O)c2cc(C(=O)NCCN3CCOCC3)sc2c2ccccc21 | 75* | 25 | 1 | -17 | 17 | 198* | 162*
O=C1C(=O)N(CCO)C(c2ccccc2[N+](=O)[O-])/C1=C(\O)c1ccccc1 (configuration not stated) | 2 | 12 | -6 | -5 | 5 | . | .
CCN1CCCC1Cn1cnc2c([nH]c3ccc(OC)cc32)c1=O (configuration not stated) | 57* | -1 | 0 | -6 | 2 | 157* | 125*
COc1cc2cc(CN(Cc3cccnc3)C(=O)NCc3ccccc3)c(=O)[nH]c2cc1OC | 32* | 26 | . | -2 | 5 | 26 | 20*
NNc1ccc2c(C(F)(F)F)cc(C(F)(F)F)nc2n1 | 30* | 6 | -8 | -5 | 3 | 80* | 62*
Cc1c(C)c2c(OCC(=O)NCC(O)c3ccccc3)cc3c(c2oc1=O)CCC(C)(C)O3 (configuration not stated) | 19 | 15 | -2 | 5 | 9 | . | .
CC(C)NC(=O)N(C)C[C@@H]1Oc2ccc(NC(=O)Nc3ccccc3)cc2C(=O)N([C@H](C)CO)C[C@H]1C | . | . | 1 | . | . | . | .
O=C(O)c1ccccc1O | 46* | 12 | 1 | 4 | -6 | 7 | -3
CN(C)C(=O)C[C@@H]1C=C[C@H](NC(=O)c2ccc(F)cc2)[C@@H](CO)O1 | . | . | 1 | . | . | . | .
Cc1ccc(C(=O)Nc2ccc3nccnc3c2)cc1 | 37* | 12 | . | -24 | -10 | 44* | 36*
Cc1ccc2nc(NC(=O)CN3CCN(c4ccccn4)CC3)sc2c1 | 5 | 4 | 1 | 2 | 16 | . | .
CCc1ccccc1N(C(=O)c1snc(C(N)=O)c1N)C(C(=O)NCC1CCCO1)c1ccc(OC)c(OC)c1 (configuration not stated) | 62* | 24 | 1 | -5 | 24 | + | +
COc1ccc(S(=O)(=O)Nc2ccc3c(c2)C(=O)N([C@@H](C)CO)C[C@@H](C)[C@@H](CN(C)C(=O)NC2CCCCC2)O3)cc1 | . | . | 0 | . | . | . | .
Cc1ccc(NCc2ccc(Cl)nc2)c(NCc2ccc(Cl)nc2)c1 | 28* | 4 | -2 | -5 | 14 | -5 | -6
Fc1cccc2sc(Nc3nnc(-c4ccccc4)o3)nc12 | 64* | 45* | . | 5 | -9 | + | +
O=C(O)C(Oc1ccc2cc(-c3ccc(Cl)cc3)c(=O)oc2c1)c1ccccc1 (configuration not stated) | 104* | 4 | 1 | -1 | 9 | + | +
CS(=O)(=O)N1N=C(c2ccco2)CC1c1ccccc1 (configuration not stated) | 3 | 2 | 1 | -2 | 2 | . | .
c1nc2sc3c(c2c2nnnn12)CCC3 | 36* | 2 | . | -3 | 12 | 10 | 3
CCOC(=O)c1cn(Cc2ccccc2)c2cc(C)nn2c1=O | 53* | 2 | 0 | 9 | -1 | 103* | 86*
COCCCn1c(N)c(C(=O)NCCC(C)C)c2nc3ccccc3nc21 | 34* | 2 | . | -2 | 32 | 74* | 62*
O=C(c1cnc2n(c1=O)CCS2)N1CCCc2ccccc21 | -4 | 2 | -1 | 0 | -10 | . | .
COc1ccc(-c2cnc(N)nc2-c2ccc(OC)cc2)cc1 | 9 | 6 | 3 | -5 | -1 | . | .
CCc1cc(=O)oc2cc(OCC(=O)N3CC[C@@]4(O)CCCC[C@H]4C3)ccc12 | 30* | 28 | -1 | 9 | 4 | 64* | 48*

Screens: PubChem, several laboratories
